Screening results deposited in PubChem by several laboratories.
CYP2C19 act – human CYP2C19 activators, primary screen, biochemical, luminescence | Cytochrome P450 2C19 (Homo sapiens), P33261 | 96,000 tested, under 10 active | recombinant CYP2C19, luciferin-H EGE luminescence; hits give high values; 0 = fully inhibited enzyme, 1 = untreated enzyme | activation factor at 5 µM;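 active means activation factor of at least 2 at 5 µM in the primary screen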
CYP2C9 inh – blockers of cytochrome P450 2C9 activity – biochemical, luminescence, ADME assay, primary screen; P11712; CYP2C9 Supersomes, luciferin-H conversion; inhibition, % at 5 µM; actives 20% (n = 96,000); AID 777, 2007;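 active means blocking of liver enzyme CYP2C9 beyond about 50% at 5 µM, limit read from the data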
Target sequence (P11712 whole entry, looked up): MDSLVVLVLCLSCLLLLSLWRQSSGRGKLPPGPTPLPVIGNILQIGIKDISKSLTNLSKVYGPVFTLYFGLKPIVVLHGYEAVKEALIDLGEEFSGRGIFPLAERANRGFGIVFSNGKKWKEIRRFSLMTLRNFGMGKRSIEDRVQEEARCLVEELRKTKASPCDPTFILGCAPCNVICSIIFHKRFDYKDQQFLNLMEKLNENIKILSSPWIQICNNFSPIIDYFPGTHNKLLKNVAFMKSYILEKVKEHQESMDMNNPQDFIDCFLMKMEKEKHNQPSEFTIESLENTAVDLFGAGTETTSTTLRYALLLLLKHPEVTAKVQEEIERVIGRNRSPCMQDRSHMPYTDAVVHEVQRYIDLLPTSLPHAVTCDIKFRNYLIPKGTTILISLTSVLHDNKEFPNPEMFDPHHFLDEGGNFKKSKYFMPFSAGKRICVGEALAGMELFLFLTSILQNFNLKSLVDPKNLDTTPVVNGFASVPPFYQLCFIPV
CYP2C9 act – human CYP2C9 activators, primary screen, biochemical, luminescence | recombinant CYP2C9, luciferin-H conversion; hits give high values; factor 1 = untreated enzyme, 0 = blocked | activation factor at 5 µM | actives 1.4% (n = 96,000);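 active means activation factor of 2 or more for CYP2C9 at a 5 µM dose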
CYP2C19 inhib – blockers of cytochrome P450 2C19 activity – biochemical, luminescence, ADME assay, primary screen | P33261 | CYP2C19 Supersomes, luciferin-H EGE luminescence, 30 min | inhibition, % at 5 µM | actives 21% (n = 96,000);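 active means CYP2C19 inhibition above a set limit at 5 µM in the primary screen, cut at about 50% in these data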
Cav32 inh – Cav3.2 calcium influx blockers – cell-based, Fluo-4 calcium fluorescence, FDSS, MLSMR library, primary screen; Voltage-dependent T-type calcium channel subunit alpha-1H (Homo sapiens), O95180; Cav3.2-expressing cells; hits give low values; B-score at 10 µM; actives 4% (n = 100,000); AID 449739, 2010;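 active means single-dose well whose peak fluorescence ratio is a statistical outlier from its plate by either plate-standardised score or position-corrected B-score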
Numbers stand for hits; n = inactive; x = no result shown. An excerpt weighted towards active compounds, which were near 27% of everything screened.

SMILES | CYP2C19 act | CYP2C9 inh | CYP2C9 act | CYP2C19 inhib | Cav32 inh
CCOCCCN1C(=O)C(O)=C(C(C)=O)C1c1cccs1 (stereo unspecified) | x | x | x | x | n
N#Cc1nc(COc2ccc(Cl)cc2)oc1N1CCCCCC1 | n | 97.0 | n | 89.1 | -5.02
CCOC(=O)c1sc(C)c2c1NC1(CCCCC1)NC2=O | n | n | n | n | n
COc1ccc(C(O)P(=O)(OC2CCCCC2)c2ccc(N(C)C)cc2)cc1OC (stereo unspecified) | n | n | n | 56 | x
N#Cc1c(-n2ccnc2)cccc1-n1ccnc1 | n | 94 | n | 81 | n
CCc1c(C(=O)Nc2ccncc2)csc1C | n | 84 | n | 98 | n
NC(=O)CSc1nnc(-c2ccncc2)n1-c1ccc(Cl)cc1 | x | x | x | x | n
Cc1ccccc1N1C(=O)CC(Sc2nnc(-c3ccccc3)o2)C1=O (stereo unspecified) | n | n | n | n | n
CC(C)=CC1C=C(C)C(C)C2C(=O)NNC(=O)C12 (stereo unspecified) | n | n | n | 51 | n
CC(C)CN(CC(C)C)C(=O)CS(=O)(=O)Cc1ccccc1 | n | n | n | 62.3 | n
Cc1ccc2c(c1)[nH]c1c(=O)n(Cc3ccccn3)cnc12 | n | n | n | n | n
CCOC(=O)N1CCC(Nc2ccc3nnc(-c4ccccc4)n3n2)CC1 | n | 93 | n | 96 | 2.7
Cc1cccc(NC(=O)C2=C(O)c3ccccc3N(C)S2(=O)=O)c1 | n | n | n | n | n
Cc1onc(-c2ccccc2Cl)c1C(=O)Nc1cccnc1 | n | n | n | n | n
Cc1ccc(S(=O)(=O)N(C)CCCC(=O)NCc2ccc3c(c2)OCO3)cc1 | n | 75.6 | n | 82.3 | n
CC(NC(=O)CSc1nc2sc3c(c2c(=O)n1-c1ccccc1)CCCC3)c1ccccc1 (stereo unspecified) | x | x | x | x | -6.5
COc1cc2c3c(c1OC)C1(C=CC(=O)C=C1)CC3N(C(=O)c1ccccc1)CC2 (stereo unspecified) | n | 86 | n | n | n
O=C(NCC1CCCO1)c1ccc(CS(=O)(=O)c2ccc(Cl)cc2)o1 (stereo unspecified) | n | n | n | n | n
O=C(CCSc1nc(-c2ccco2)cc(C(F)(F)F)n1)N1CCN(c2ccccc2)CC1 | n | 76 | n | 81 | n
CC[C@@H]1CC=C[C@H]2[C@H]1C(=O)N(Cc1ccccc1)[C@H]2c1cc(C)ccc1F | x | x | x | x | n
Cc1ccc(S(=O)(=O)Cn2nnnc2C(CC(C)C)N2CCN(c3ccc(F)cc3)CC2)cc1 (stereo unspecified) | n | n | n | n | n
COc1ccc(CNC(=O)C(c2ccco2)N(C(=O)c2csnn2)c2cccc(C)c2C)cc1 (stereo unspecified) | x | x | x | x | n
Cc1cc(C)c(S(=O)(=O)Nc2ccc(O)cc2)cc1C | n | n | n | 97 | n
COc1cccc(CNc2ccc(N3CCCCC3)cc2)c1OC | n | n | 2.5 | 80.4 | x
c1ccc(CCc2ccccc2-c2nc(-c3ccccn3)no2)cc1 | n | n | n | n | n
SMILES | CYP2C19 act | CYP2C9 inh | CYP2C9 act | CYP2C19 inhib | Cav32 inh
c1cnc(NC2CCCCCC2)nc1 | n | n | n | n | n
COc1ccc(C(=O)N2CCN=C2SC)cc1OC | n | n | n | n | n
Cc1nc(N)sc1-c1csc(Nc2ccc(Cl)cn2)n1 | x | x | x | x | n
COC(=O)c1c(C)[nH]c(C(=O)CSc2nnnn2-c2ccccc2)c1C | n | n | n | n | x
O/N=C/c1ccccc1OCc1ccccc1Cl | n | n | n | n | n
CCn1cnc2scc(-c3ccccc3)c2c1=O | n | n | n | n | n
O=C(Cc1ccc(Br)cc1)N1CCCCCC1 | n | n | n | 52.6 | n
COc1cc(C)nc(NCc2ccccc2)n1 | n | n | n | 61.3 | n
CCc1ccc(C(=O)N2CCC(c3nc4ccccc4s3)CC2)cc1 | n | 76 | n | n | n
FC(F)Oc1ccc(NC(=S)NN2CCOCC2)cc1 | n | n | n | n | n
NC(=O)C1CCN(C(=O)CSc2nc3c(c(-c4ccccc4)n2)CCCC3)CC1 | n | 73 | n | n | n
CCOc1cccc(CNn2cnnc2)c1OCc1ccccc1 | n | n | n | 57 | n
CC(C)CC(NC(=O)C1CCC(C)CC1)C(=O)NCc1cccnc1 (stereo unspecified) | n | 54 | n | n | n
CCN(CC)S(=O)(=O)c1ccc(-c2nnc(SCC(=O)Nc3ccc(OC)c(OC)c3)o2)cc1 | n | 70 | n | n | n
CC(C)(C)NC(=O)C(=O)N/N=C/c1cccs1 | n | n | n | n | n
Cc1sc2c(=O)n3c(nc2c1C(=O)NC1CCCCC1)CCCCC3 | n | 96 | n | 84 | n
CC1CCCCC1NC(=O)c1ccc2c(c1)[nH]c(=O)n2C1CCCC1 (stereo unspecified) | n | 76 | n | n | n
CN(C)S(=O)(=O)c1ccc(N2CCCC2)c(C(=O)NC(c2ccccc2)c2ccccc2)c1 | n | 54.4 | n | n | -4.28
Cc1ccc(N2C(=O)c3ccccc3C2=O)cc1C | x | x | x | x | n
N#C/C(=C\c1ccc(F)cc1)c1n[nH]c(Cn2cncn2)n1 | n | 58 | n | n | n
c1ccc(CSc2nnnn2-c2cccc3ccccc23)nc1 | n | n | 2.3 | n | n
CC1CCCCC1NS(=O)(=O)c1ccc(-n2cnnn2)cc1 (stereo unspecified) | n | n | n | 88 | n
O=C(Nc1ccc(F)cc1)c1ccc(-n2ccnc2)nc1 | n | 96 | n | 100 | x
O=C(NC1CCCCC1)C(c1ccc2ncccc2c1)N(Cc1ccco1)C(=O)c1ccc2c(c1)OCCO2 (stereo unspecified) | n | 69.5 | n | 70.2 | n
COc1ccc(S(=O)(=O)NCCC(=O)NCc2ccccc2)cc1 | n | n | n | n | n
Cc1ccc(NC(=O)CSc2nnc(Cn3cnc4ccccc43)o2)cc1 | n | 64.7 | n | n | n
Cc1cc(Cl)ccc1OCC(=O)N1CC(C)CC(C)C1 (stereo unspecified) | n | n | n | 97.8 | -5.32
Cc1nn(-c2ccccc2)c(Cl)c1C(=O)Nc1c(C)n(C)n(-c2ccccc2)c1=O | n | n | n | n | n
